{"source": "paper PMC4336329", "about": "(PLoS ONE, 2015)", "note": "The campaign covered roughly 310,000 compounds. About 14,000 (4.5%) showed an effect of 50% or more. The effect is printed as a negative number. The entries come from a sample that favours strong results as a whole.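 Further: peak tail current of the secondary pulse compared with the same well before compound.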", "data": [{"target": "human ether-à-go-go-related gene (hERG) potassium channel (human, UniProt Q12809)", "sequence (Q12809 whole entry, looked up)": "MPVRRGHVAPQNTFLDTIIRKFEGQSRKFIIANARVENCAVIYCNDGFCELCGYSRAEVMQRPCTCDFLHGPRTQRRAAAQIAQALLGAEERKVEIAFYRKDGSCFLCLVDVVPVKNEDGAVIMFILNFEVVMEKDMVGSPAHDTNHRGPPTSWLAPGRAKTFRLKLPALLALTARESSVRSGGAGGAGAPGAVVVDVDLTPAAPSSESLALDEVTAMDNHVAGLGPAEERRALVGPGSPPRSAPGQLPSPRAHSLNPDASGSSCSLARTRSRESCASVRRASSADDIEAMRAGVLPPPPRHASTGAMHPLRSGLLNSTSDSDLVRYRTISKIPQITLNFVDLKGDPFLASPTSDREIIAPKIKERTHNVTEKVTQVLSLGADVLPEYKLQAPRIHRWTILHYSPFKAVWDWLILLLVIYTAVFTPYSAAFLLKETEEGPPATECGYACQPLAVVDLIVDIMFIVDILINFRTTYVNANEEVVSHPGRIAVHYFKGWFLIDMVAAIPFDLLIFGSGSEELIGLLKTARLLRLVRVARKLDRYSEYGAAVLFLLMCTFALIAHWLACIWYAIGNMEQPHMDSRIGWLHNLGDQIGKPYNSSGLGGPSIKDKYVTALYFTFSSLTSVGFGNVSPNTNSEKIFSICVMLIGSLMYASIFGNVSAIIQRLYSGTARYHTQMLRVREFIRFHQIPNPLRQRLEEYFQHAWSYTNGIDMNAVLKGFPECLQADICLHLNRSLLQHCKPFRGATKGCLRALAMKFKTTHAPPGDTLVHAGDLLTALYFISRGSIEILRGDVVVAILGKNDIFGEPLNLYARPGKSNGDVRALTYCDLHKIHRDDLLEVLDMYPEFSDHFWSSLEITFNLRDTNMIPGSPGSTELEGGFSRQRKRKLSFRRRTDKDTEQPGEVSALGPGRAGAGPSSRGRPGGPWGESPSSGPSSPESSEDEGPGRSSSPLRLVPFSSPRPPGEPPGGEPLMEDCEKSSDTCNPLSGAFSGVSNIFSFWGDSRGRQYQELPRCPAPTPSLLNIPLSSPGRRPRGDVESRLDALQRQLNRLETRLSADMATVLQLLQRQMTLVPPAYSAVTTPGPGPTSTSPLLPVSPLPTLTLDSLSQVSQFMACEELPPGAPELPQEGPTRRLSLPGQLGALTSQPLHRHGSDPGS", "assay": "primary screen, population patch clamp on CHO cells stably expressing hERG; higher = less effect of the substance", "units": {"hERG current change (%, negative = inhibition) at 10uM": "%"}, "values": [{"molecule": "COc1ccc(C=O)cc1OS(=O)(=O)c1ccccc1[N+](=O)[O-]", "hERG current change (%, negative = inhibition) at 10uM": -3.35}, {"molecule": "Nc1ncncc1-c1ccc2ccccc2c1", "hERG current change (%, negative = inhibition) at 10uM": -7.48}, {"molecule": "CC1(C)C[C@H](O)[C@]2(CO)CC[C@]3(C)C(=CCC4[C@@]5(C)CC[C@H](O)C(C)(C)C5CC[C@]43C)[C@@H]2C1", "note": "(some centres unmarked)", "hERG current change (%, negative = inhibition) at 10uM": -13.9}, {"molecule": "Cc1ccc(-c2cc(-c3cccs3)[nH]n2)c(O)c1", "hERG current change (%, negative = inhibition) at 10uM": 1.75}, {"molecule": "CCn1nc(C(=O)N2CCN(Cc3ccc4c(c3)OCO4)CC2)c2ccccc2c1=O", "hERG current change (%, negative = inhibition) at 10uM": -52.1}, {"molecule": "O=C(CSc1nnc(-c2cccnc2)n1Cc1ccccc1)NCc1ccco1", "hERG current change (%, negative = inhibition) at 10uM": -1.17}, {"molecule": "Cc1ccc(NC(=O)[C@H](Cc2ccccc2)NC(=O)[C@@H]2Cc3ccccc3CN2)c(C)c1", "hERG current change (%, negative = inhibition) at 10uM": -5.23}, {"molecule": "O=C(Cc1c(F)cccc1Cl)NCCCn1ccnc1", "hERG current change (%, negative = inhibition) at 10uM": -24.6}, {"molecule": "Cc1cc(=O)oc2c3c(cc(OCC(=O)NCc4ccncc4)c12)OC(C)(C)CC3", "hERG current change (%, negative = inhibition) at 10uM": -27.7}, {"molecule": "O=C(c1ccco1)N1CCN(c2ncnc3c2oc2ccccc23)CC1", "hERG current change (%, negative = inhibition) at 10uM": -55.4}, {"molecule": "CCN(CC)CCSc1nc(O)c(-c2ccccc2)c(=O)n1-c1ccccc1.Cl", "hERG current change (%, negative = inhibition) at 10uM": 12.1}, {"molecule": "CCCCCCOC(=O)C(C#N)c1nc2ccccc2nc1N1CCN(C)CC1", "note": "(centres unmarked)", "hERG current change (%, negative = inhibition) at 10uM": -74.7}, {"molecule": "C(=N\\NC1=Nc2cccc3cccc1c23)/c1cccnc1", "hERG current change (%, negative = inhibition) at 10uM": -5.08}, {"molecule": "CCn1cc(C(=O)NCc2ccco2)c(=O)c2cc(S(=O)(=O)N3CCc4ccccc4C3)ccc21", "hERG current change (%, negative = inhibition) at 10uM": -15.3}, {"molecule": "O=C1C[C@H](NC(=O)OCc2ccccc2)CO1", "hERG current change (%, negative = inhibition) at 10uM": 6.32}, {"molecule": "O=C(CCN1CCCC1)Nc1cccc(Br)c1", "hERG current change (%, negative = inhibition) at 10uM": -20.6}, {"molecule": "CCOc1ccc(S(=O)(=O)NCCc2cn3ccccc3n2)cc1", "hERG current change (%, negative = inhibition) at 10uM": -11}, {"molecule": "COc1cc(Cl)c(CN2CCCC(CO)(Cc3ccccc3)C2)cc1OC", "note": "(centres unmarked)", "hERG current change (%, negative = inhibition) at 10uM": -55.2}, {"molecule": "COc1ccccc1-c1ccc(C(=O)O)o1", "hERG current change (%, negative = inhibition) at 10uM": 7.06}, {"molecule": "C=CCSc1nc2c(c(-c3ccsc3)c1C#N)CN(C)CC2", "hERG current change (%, negative = inhibition) at 10uM": -65.2}, {"molecule": "Cc1cccc(NC(=O)CN2CCN(C(=O)c3c(C)nn(Cc4ccccc4)c3C)CC2)c1C", "hERG current change (%, negative = inhibition) at 10uM": -20.4}, {"molecule": "Cc1ccccc1NC(=S)Nc1ccc(Br)cc1", "hERG current change (%, negative = inhibition) at 10uM": -6.93}, {"molecule": "CCOc1cc(NS(C)(=O)=O)c(OCC)cc1NC(=O)c1cccs1", "hERG current change (%, negative = inhibition) at 10uM": -15.8}, {"molecule": "Fc1ccc2[nH]c3c(NCCN4CCOCC4)ncnc3c2c1", "hERG current change (%, negative = inhibition) at 10uM": -16.8}, {"molecule": "Cc1ccc(C(=O)Nc2ccc(C)c(S(=O)(=O)N3CCOCC3)c2)c(C)c1", "hERG current change (%, negative = inhibition) at 10uM": -51}, {"molecule": "CC(=O)N1CCc2cc(S(=O)(=O)NC(C(=O)Nc3nc(C)cs3)C(C)C)ccc21", "note": "(centres unmarked)", "hERG current change (%, negative = inhibition) at 10uM": 8.38}]}]}
